# Laboratory results taken from ChEMBL document CHEMBL3988442, “University of Dundee, Small-Polar-MMV Screening Library” (2021).
# Biological target: AMP-activated protein kinase, AMPK (Homo sapiens) (UniProt P54646+O43741+P54619+Q9UGJ0+Q9Y478+Q13131+Q9UGI9)
# Assay: AMP-dependent Kinase enzyme assay. An in vitro enzyme assay that detects ADP turnover that is directly proportional to AMPK activity. This uses naive AMPK that is activated during the assay with MK-8722
# Type: functional
# Design: scale not given: direction of the effect not stated beside the values
# Conditions: 30 µM
row,Compound,Percent Effect [%]
1,Cc1ccc(CCCC(=O)N2CCC(=O)Nc3cccnc32)s1,-8.96
2,O=C(O)c1cn(CC2CCCN(c3nc4ccccc4s3)C2)nn1 (stereo not given),-1.06
3,Cc1cn2c(n1)C(CNCc1cnn3ccccc13)CCC2 (stereo not given),-1.25
4,Cn1c(CO)nnc1SCc1c(F)cccc1Br,2.62
5,Cc1cc(N2CCC3(CCCN(CCO)C3=O)C2)nc2cc(Cl)ccc12 (stereo not given),10
6,O=C1CSCN1Cc1nc(-c2ccc(N3CCCCC3)cc2)no1,2.39
7,CCS(=O)(=O)NCc1nc(C)cc(N2CCCCC2)n1,0.829
8,Cc1[nH]ccc1C(=O)N1CCCC(c2ccc(C(=O)O)cc2)C1 (stereo not given),-0.307
9,CC(C)C(C(N)=O)c1cccc(Cl)c1 (stereo not given),-2.67
10,CC(CNC(=O)c1cnc[nH]1)Oc1ccccc1Br (stereo not given),10.3
11,CN(C)c1ccc(CN2CCN(c3ccc(C#N)cc3)C(=O)C2)cn1,-0.161
12,COc1ccc2cc(C(=O)NCCNc3ccc(C)nn3)[nH]c2c1,8.22
13,CCN(CC)CCCNC(=O)Nc1c(C)cccc1C(C)C,4.58
14,COc1ccc(N2CCC(NC(=O)c3ccc(C#N)cc3)CC2)cc1,5.1
15,CCc1cc(=O)[nH]c(-c2ccc(NC(C)COC)nc2)n1 (stereo not given),-2.5
16,CC(CC(=O)c1ccco1)NC(=O)c1ccccn1 (stereo not given),-8.76
17,CC(CO)NC(=O)Nc1ccc(CC#N)cc1 (stereo not given),-1.29
18,O=C(CCNCc1cccc2c1OCCCO2)NC1CCCC1,-8.82
19,N#CC1COCCN1C(=O)c1ccc2[nH]ccc2c1 (stereo not given),7.92
20,NC(=O)CC1CCN(c2cncc(OCc3ccccc3)n2)CC1,20.6

row,Compound,Percent Effect [%]
1,Cc1cnn(C2CN(CCOc3cccc(C#N)c3)C2)c1,3.61
2,O=C1CN(Cc2cn(CC3CCCN(C4CCSCC4)C3)nn2)CCN1 (stereo not given),-8.48
3,Cc1nnc(CN(C)CC(=O)N2CCCC(C(F)(F)F)C2)n1C (stereo not given),14.3
4,CCc1ncc2c(n1)CN(c1nnc(C)c(C)c1C#N)CC2,-14.7
5,O=C1OCCCN1Cc1nc(-c2ccncc2)no1,-2.07
6,Cc1cc(N(C)C)nc(N2CCn3c(nnc3C(C)C)C2)n1,8.26
7,COc1ccc(CCNC(=O)c2ccc(=O)n(C)c2)c(Cl)c1,5.99
8,O=C(NCc1cccnc1N1CCCCC1)c1ccc2[nH]nnc2c1,-9.59
9,CC(C)N(Cc1ccccn1)C(=O)CCC(=O)c1ccccc1,-4.49
10,CCc1nc(C)c(C(=O)N[C@@H]2c3ccccc3C[C@@H]2O)o1,15.9
11,CC(O)Cc1cn(CC2CCN(C3CCSCC3)CC2)nn1 (stereo not given),-7.5
12,CCc1ccc(CC)c(NCc2cnc(N3CCOCC3)nc2)c1,-6.68
13,NCc1ccnc(Oc2ccc(F)cc2)c1,14.1
14,COCCN1C[C@H]2CC[C@@H]1CN(C(=O)CCc1n[nH]c(C)c1C)C2,-0.161
15,CC1(c2ncc(CN(CC(=O)O)Cc3ccccc3)cn2)CCCCO1 (stereo not given),12.9
16,CCn1cnnc1CNC(=O)N1CCOC(c2ccccc2Cl)C1 (stereo not given),0.771
17,O=C(CCc1ccc(Cl)cc1)N[C@@H]1CC[C@@H](O)[C@@H]1O,14.5
18,NC(=O)CN1C[C@@H](c2ccccc2F)[C@@]2(CCCCC(=O)N2)C1,15.1
19,O=S(=O)(NCc1cn2ccccc2n1)N1CCOCC1,9.32
20,Cc1nc(CNC(=O)Nc2c(C)n[nH]c2C)cs1,-7.09
